The test system of one assay is HCI03 (cells of an ER-positive luminal breast cancer xenograft). The experiment in a line: cell viability (% of vehicle); higher = less cytotoxic. To be noted: 10 µM; 72 h.
The test system of the next assay is HCI11 (cells of an ER-positive luminal breast cancer xenograft). The description is as above. To be noted: 10 µM; 72 h.
The next assay relates to HCI13 (cells of an ER-positive luminal breast cancer xenograft). The description is as above. To be noted: 10 µM; 72 h.
Another assay deals with HCI16 (cells of a triple-negative basal-like breast cancer xenograft). The description is as above. The settings on record: 10 µM; 72 h.
Assay [1] concerns UCD52 (cells of a triple-negative basal-like breast cancer xenograft). The assay is described as above. To be noted: 10 µM; 72 h.
The subject of a further assay is WHIM2 (cells of a triple-negative basal-like breast cancer xenograft). The description is as above. To be noted: 10 µM; 72 h.
The test system of another assay is HCI09 (cells of a triple-negative luminal androgen receptor type breast cancer xenograft). The description is as above. To be noted: 10 µM; 72 h.
In the next assay the test system is HCI01 (cells of a triple-negative basal-like breast cancer xenograft). The experiment in a line: cell viability of combination (% of vehicle); higher = less cytotoxic. The settings on record: 1 µM; 72 h; partner dose: 10 nM. On the procedure: (§1)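 PDX cells were treated for 72 h with each drug at 1 µM plus carfilzomib (10 nM; 100 nM for WHIM2). Luciferase viability is expressed as percent of vehicle.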
Assay [2] relates to UCD52. The assay is described as above. To be noted: 1 µM; 72 h; partner dose: 10 nM. The procedure: as §1
The subject of another assay is WHIM30 (cells of a triple-negative basal-like breast cancer xenograft). Description: cell viability (% of vehicle); higher = less cytotoxic. To be noted: 10 µM; 72 h.

± gives the standard deviation of the averaged measurements.

Take `Nc1nc2ccc(OC(F)(F)F)cc2s1` [Riluzole]: the cell viability is 158 with HCI03; 162 in the assay with HCI11; 161 ± 27 in the assay with HCI13; 139 in the assay with HCI16; 175 ± 15 in the assay with UCD52 [1]; 145 ± 7.3 in the assay on WHIM2.
With `c1cn2cc(-c3ccc4cn[nH]c4c3)nc(Nc3ccc(N4CCOCC4)cc3)c2n1`, the cell viability came out at 125 in the assay with HCI11 and 86.2 with HCI16.
In the case of `CC12CCC(=O)C=C1C1CC1C1C2CCC2(C)C1C1CC1C21CCC(=O)O1` (centres undefined) [Drospirenone], the cell viability with HCI03 amounted to 150; in the assay with HCI09, 178 ± 190; in the assay on HCI13, 84.8 ± 24; in the assay with WHIM2, 39.5 ± 12.
Take `CNC(=O)c1ccccc1Sc1ccc2c(C=Cc3ccccn3)n[nH]c2c1`: the cell viability with HCI11 came out at 158; in the assay with HCI16, 150; with UCD52 [1], 191 ± 4.7.
On to `O=C(CCCCCCC(=O)Nc1ccccc1)NO` [Vorinostat (SAHA, MK0683)], for which the cell viability in the assay with HCI09 worked out at 46.1 ± 37; in the assay with HCI11, 21.7; in the assay with HCI13, 61 ± 23; with WHIM2, 47.5 ± 4.1.
`Cc1ccc(NC(=O)c2ccc(CN3CCN(C)CC3)cc2)cc1Nc1nc(-c2cccnc2)cs1` [Masitinib (AB1010)] + CC(C)C[C@H](NC(=O)[C@H](CCc1ccccc1)NC(=O)CN1CCOCC1)C(=O)N[C@@H](Cc1ccccc1)C(=O)N[C@@H](CC(C)C)C(=O)[C@@]1(C)CO1 [Carfilzomib]: the results for the “cell viability of combination” value with HCI01 and in the assay with UCD52 [2] were 86.3 and 69.6, respectively.
For `CCOc1cc2ncc(C#N)c(Nc3ccc(F)c(Cl)c3)c2cc1NC(=O)C=CCN(C)C` [Pelitinib (EKB-569)] + CC(C)C[C@H](NC(=O)[C@H](CCc1ccccc1)NC(=O)CN1CCOCC1)C(=O)N[C@@H](Cc1ccccc1)C(=O)N[C@@H](CC(C)C)C(=O)[C@@]1(C)CO1 [Carfilzomib] the same measures were 140 and 40.8.
Taken in the same sequence, the figures for `CCCCCOc1ccc(-c2ccc(-c3ccc(C(=O)N[C@H]4C[C@@H](O)[C@@H](O)NC(=O)[C@@H]5[C@@H](O)[C@@H](C)CN5C(=O)[C@H]([C@@H](C)O)NC(=O)[C@H]([C@H](O)[C@@H](O)c5ccc(O)cc5)NC(=O)[C@@H]5C[C@@H](O)CN5C(=O)[C@H]([C@@H](C)O)NC4=O)cc3)cc2)cc1` [Anidulafungin] + CC(C)C[C@H](NC(=O)[C@H](CCc1ccccc1)NC(=O)CN1CCOCC1)C(=O)N[C@@H](Cc1ccccc1)C(=O)N[C@@H](CC(C)C)C(=O)[C@@]1(C)CO1 [Carfilzomib] were 73.7 and 60.
As to `Cn1nnc(-c2ccc(-c3ccc(N4CC(CO)OC4=O)cc3F)cn2)n1` (centres undefined) [Tedizolid], the cell viability in the assay with HCI11 came out at 107; in the assay on HCI16, 170; in the assay with WHIM2 it was 157 ± 57.
With `Clc1ccc(COC(Cn2ccnc2)c2ccc(Cl)cc2Cl)cc1.O=[N+]([O-])O` (centres undefined) [Econazole nitrate] + CC(C)C[C@H](NC(=O)[C@H](CCc1ccccc1)NC(=O)CN1CCOCC1)C(=O)N[C@@H](Cc1ccccc1)C(=O)N[C@@H](CC(C)C)C(=O)[C@@]1(C)CO1 [Carfilzomib], the “cell viability of combination” value in the assay with HCI01 worked out at 89.1; in the assay on UCD52 [2], 59.8.
For `CC(O)C(=O)O.CC(O)C(=O)O.CN1CCN(c2ccc3c(c2)NC(=C2C(=O)N=c4cccc(F)c4=C2N)N3)CC1` [Dovitinib Dilactic acid] + CC(C)C[C@H](NC(=O)[C@H](CCc1ccccc1)NC(=O)CN1CCOCC1)C(=O)N[C@@H](Cc1ccccc1)C(=O)N[C@@H](CC(C)C)C(=O)[C@@]1(C)CO1 [Carfilzomib] the same measures were 71.2 and 88.8.
Turning to `CO[C@H]1C[C@@H]2CC[C@@H](C)[C@@](O)(O2)C(=O)C(=O)N2CCCC[C@H]2C(=O)O[C@H]([C@H](C)C[C@@H]2CC[C@@H](OC(=O)C(C)(CO)CO)[C@H](OC)C2)CC(=O)[C@H](C)/C=C(\C)[C@@H](O)[C@@H](OC)C(=O)[C@H](C)C[C@H](C)/C=C/C=C/C=C/1C` [Temsirolimus] + CC(C)C[C@H](NC(=O)[C@H](CCc1ccccc1)NC(=O)CN1CCOCC1)C(=O)N[C@@H](Cc1ccccc1)C(=O)N[C@@H](CC(C)C)C(=O)[C@@]1(C)CO1 [Carfilzomib], the “cell viability of combination” value in the assay with HCI01 was found to be 72.4; in the assay with UCD52 [2], 49.5.
In the case of `Oc1ccc(C=Cc2cc(O)cc(O)c2)cc1` [Resveratrol], the cell viability worked out at 196 ± 110 in the assay on HCI09, 174 with HCI16 and 191 ± 54 in the assay with WHIM2.
For the compound `COC(=O)NC(C(=O)NC(Cc1ccccc1)C(O)CN(Cc1ccc(-c2ccccn2)cc1)NC(=O)C(NC(=O)OC)C(C)(C)C)C(C)(C)C` (centres undefined) [Atazanavir] + CC(C)C[C@H](NC(=O)[C@H](CCc1ccccc1)NC(=O)CN1CCOCC1)C(=O)N[C@@H](Cc1ccccc1)C(=O)N[C@@H](CC(C)C)C(=O)[C@@]1(C)CO1 [Carfilzomib], the “cell viability of combination” value in the assay with HCI01 was found to be 79.8; in the assay with UCD52 [2], 63.2.
For `CC(CCC(=O)O)C1CCC2C3CCC4CC(O)CCC4(C)C3CCC12C` (centres undefined) [Lithocholic Acid] + CC(C)C[C@H](NC(=O)[C@H](CCc1ccccc1)NC(=O)CN1CCOCC1)C(=O)N[C@@H](Cc1ccccc1)C(=O)N[C@@H](CC(C)C)C(=O)[C@@]1(C)CO1 [Carfilzomib] the same measures were 67.4 and 60.5.
Regarding `O=C(Nc1nc2cccc(-c3ccc(CN4CCS(=O)(=O)CC4)cc3)n2n1)C1CC1`, the cell viability with HCI09 worked out at 186 ± 51; with WHIM30 it was 147 ± 9.8.
Regarding `Cl.OC(c1cc(C(F)(F)F)nc2c(C(F)(F)F)cccc12)C1CCCCN1` (centres undefined) [Mefloquine hydrochloride] + CC(C)C[C@H](NC(=O)[C@H](CCc1ccccc1)NC(=O)CN1CCOCC1)C(=O)N[C@@H](Cc1ccccc1)C(=O)N[C@@H](CC(C)C)C(=O)[C@@]1(C)CO1 [Carfilzomib], the figures for the “cell viability of combination” value in the assay on HCI01 and in the assay on UCD52 [2] were 82.9 and 51.6, respectively.
Taken in the same sequence, the figures for `COC(=O)C1=C(C)NC(C)=C(C(=O)OCCN(C)Cc2ccccc2)C1c1cccc([N+](=O)[O-])c1.Cl` (centres undefined) [Nicardipine HCl] + CC(C)C[C@H](NC(=O)[C@H](CCc1ccccc1)NC(=O)CN1CCOCC1)C(=O)N[C@@H](Cc1ccccc1)C(=O)N[C@@H](CC(C)C)C(=O)[C@@]1(C)CO1 [Carfilzomib] were 115 and 52.
For `Br.Cc1ccc(Sc2ccccc2N2CCNCC2)c(C)c1` + CC(C)C[C@H](NC(=O)[C@H](CCc1ccccc1)NC(=O)CN1CCOCC1)C(=O)N[C@@H](Cc1ccccc1)C(=O)N[C@@H](CC(C)C)C(=O)[C@@]1(C)CO1 [Carfilzomib] the same measures were 98.3 and 50.8.
In the assay on HCI11, `Cc1oncc1C(=O)Nc1ccc(C(F)(F)F)cc1` [Leflunomide] had a cell viability of 194.
As to `CS(=O)(=O)O.Cc1c(O)cccc1C(=O)NC(CSc1ccccc1)C(O)CN1CC2CCCCC2CC1C(=O)NC(C)(C)C` (centres undefined) [Nelfinavir Mesylate] + CC(C)C[C@H](NC(=O)[C@H](CCc1ccccc1)NC(=O)CN1CCOCC1)C(=O)N[C@@H](Cc1ccccc1)C(=O)N[C@@H](CC(C)C)C(=O)[C@@]1(C)CO1 [Carfilzomib], the results for the “cell viability of combination” value in the assay with HCI01 and with UCD52 [2] were 80.3 and 57.2, respectively.
Taken in the same sequence, the figures for `CCN1CCN(Cc2ccc(Nc3ncc(F)c(-c4cc(F)c5nc(C)n(C(C)C)c5c4)n3)nc2)CC1.CS(=O)(=O)O` + CC(C)C[C@H](NC(=O)[C@H](CCc1ccccc1)NC(=O)CN1CCOCC1)C(=O)N[C@@H](Cc1ccccc1)C(=O)N[C@@H](CC(C)C)C(=O)[C@@]1(C)CO1 [Carfilzomib] were 62.7 and 64.9.

(Values after the supplement of paper PMC6992640.)
